Reference: the supplement of paper PMC7411054

Assays:
Conditions in all cases: treatment time: 24 h
WPMY1-GM130-SQSTM1 [1] = test: lowest phenotypically active concentration; higher = less potent
Summary of the method: (§1)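 After 24 h at 0.3, 1, 3 or 9 µM, with four wells per treatment, fifteen gene-edited A549, HepG2 and WPMY1 reporter lines carrying BFP, GFP and RFP/FusionRed were imaged live. Each well's live-cell features were expressed relative to solvent control wells. Deviation required ≥3 of 4 wells past the 95th percentile of control Euclidean distances, and reproducibility a median replicate Pearson correlation over the 95th percentile of non-replicates. Phenotypic activity rested on both.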

A549-ACTB-RAB5A = test: phenotypically active (imaging signature differs from DMSO and reproducible) at any of 0.3-9 uM (binary (1 = active, 0 = inactive)); higher = active
Summary of the method: as §1

A549-CANX-COX4 = test: as above
Summary of the method: as §1

A549-GM130-SQSTM1 = test: as above
Summary of the method: as §1

A549-TP53BP1-CLTA = test: as above
Summary of the method: as §1

A549-TUBA1B-RELA = test: as above
Summary of the method: as §1

HepG2-ACTB-RAB5A = test: as above
Summary of the method: as §1

HepG2-CANX-COX4 = test: as above
Summary of the method: as §1

HepG2-GM130-SQSTM1 [2] = test: as above
Summary of the method: as §1

HepG2-TP53BP1-CLTA = test: as above
Summary of the method: as §1

HepG2-TUBA1B-RELA = test: as above
Summary of the method: as §1

WPMY1-ACTB-RAB5A [3] = test: as above
Summary of the method: as §1

WPMY1-CANX-COX4 = test: as above
Summary of the method: as §1

WPMY1-GM130-SQSTM1 [4] = test: as above
Summary of the method: as §1

WPMY1-TP53BP1-CLTA = test: as above
Summary of the method: as §1

WPMY1-TUBA1B-RELA = test: as above
Summary of the method: as §1

HepG2-GM130-SQSTM1 [5] = test: lowest phenotypically active concentration; higher = less potent
Summary of the method: as §1

WPMY1-ACTB-RAB5A [6] = test: as above
Summary of the method: as §1

CC(C)C(=O)Nc1ccc([N+](=O)[O-])c(C(F)(F)F)c1 [flutamide]
active: phenotypically active (WPMY1-GM130-SQSTM1 [4]) 1
inactive: phenotypically active (A549-ACTB-RAB5A) 0 | phenotypically active (A549-CANX-COX4) 0 | phenotypically active (A549-GM130-SQSTM1) 0 | phenotypically active (A549-TP53BP1-CLTA) 0 | phenotypically active (A549-TUBA1B-RELA) 0 | phenotypically active (HepG2-ACTB-RAB5A) 0 | phenotypically active (HepG2-CANX-COX4) 0 | phenotypically active (HepG2-GM130-SQSTM1 [2]) 0 | phenotypically active (HepG2-TP53BP1-CLTA) 0 | phenotypically active (HepG2-TUBA1B-RELA) 0 | phenotypically active (WPMY1-ACTB-RAB5A [3]) 0 | phenotypically active (WPMY1-CANX-COX4) 0 | phenotypically active (WPMY1-TP53BP1-CLTA) 0 | phenotypically active (WPMY1-TUBA1B-RELA) 0
9 µM: lowest phenotypically active concentration (WPMY1-GM130-SQSTM1 [1])

Nc1ncnc2c1c(COc1cccc(Cl)c1)nn2C1CCOCC1
inactive: phenotypically active (A549-ACTB-RAB5A) 0 | phenotypically active (A549-CANX-COX4) 0 | phenotypically active (A549-GM130-SQSTM1) 0 | phenotypically active (A549-TP53BP1-CLTA) 0 | phenotypically active (A549-TUBA1B-RELA) 0 | phenotypically active (HepG2-ACTB-RAB5A) 0 | phenotypically active (HepG2-CANX-COX4) 0 | phenotypically active (HepG2-GM130-SQSTM1 [2]) 0 | phenotypically active (HepG2-TUBA1B-RELA) 0 | phenotypically active (WPMY1-ACTB-RAB5A [3]) 0 | phenotypically active (WPMY1-CANX-COX4) 0 | phenotypically active (WPMY1-GM130-SQSTM1 [4]) 0 | phenotypically active (WPMY1-TP53BP1-CLTA) 0 | phenotypically active (WPMY1-TUBA1B-RELA) 0
active: phenotypically active (HepG2-TP53BP1-CLTA) 1

C[C@]12CC[C@@H]3c4ccc(O)cc4CC[C@H]3[C@@H]1CC[C@@H]2OC(=O)CCC1CCCC1 [estradiol cypionate]
inactive: phenotypically active (A549-ACTB-RAB5A) 0 | phenotypically active (A549-CANX-COX4) 0 | phenotypically active (A549-GM130-SQSTM1) 0 | phenotypically active (A549-TP53BP1-CLTA) 0 | phenotypically active (A549-TUBA1B-RELA) 0 | phenotypically active (HepG2-ACTB-RAB5A) 0 | phenotypically active (HepG2-CANX-COX4) 0 | phenotypically active (HepG2-GM130-SQSTM1 [2]) 0 | phenotypically active (HepG2-TP53BP1-CLTA) 0 | phenotypically active (HepG2-TUBA1B-RELA) 0 | phenotypically active (WPMY1-ACTB-RAB5A [3]) 0 | phenotypically active (WPMY1-CANX-COX4) 0 | phenotypically active (WPMY1-TP53BP1-CLTA) 0 | phenotypically active (WPMY1-TUBA1B-RELA) 0
active: phenotypically active (WPMY1-GM130-SQSTM1 [4]) 1
9 µM: lowest phenotypically active concentration (WPMY1-GM130-SQSTM1 [1])

CCOc1ccc2nc(S(N)(=O)=O)sc2c1 [ethoxzolamide]
inactive: phenotypically active (A549-ACTB-RAB5A) 0 | phenotypically active (A549-CANX-COX4) 0 | phenotypically active (A549-GM130-SQSTM1) 0 | phenotypically active (A549-TP53BP1-CLTA) 0 | phenotypically active (A549-TUBA1B-RELA) 0 | phenotypically active (HepG2-ACTB-RAB5A) 0 | phenotypically active (HepG2-CANX-COX4) 0 | phenotypically active (HepG2-TP53BP1-CLTA) 0 | phenotypically active (HepG2-TUBA1B-RELA) 0 | phenotypically active (WPMY1-ACTB-RAB5A [3]) 0 | phenotypically active (WPMY1-CANX-COX4) 0 | phenotypically active (WPMY1-GM130-SQSTM1 [4]) 0 | phenotypically active (WPMY1-TP53BP1-CLTA) 0 | phenotypically active (WPMY1-TUBA1B-RELA) 0
active: phenotypically active (HepG2-GM130-SQSTM1 [2]) 1
9 µM: lowest phenotypically active concentration (HepG2-GM130-SQSTM1 [5])

CCOC(=O)c1ccc(N2NC(=O)/C(=C/c3ccc([N+](=O)[O-])o3)C2=O)cc1
active: phenotypically active (WPMY1-CANX-COX4) 1 | phenotypically active (WPMY1-GM130-SQSTM1 [4]) 1
9 µM: lowest phenotypically active concentration (WPMY1-GM130-SQSTM1 [1])
inactive: phenotypically active (A549-ACTB-RAB5A) 0 | phenotypically active (A549-CANX-COX4) 0 | phenotypically active (A549-GM130-SQSTM1) 0 | phenotypically active (A549-TP53BP1-CLTA) 0 | phenotypically active (A549-TUBA1B-RELA) 0 | phenotypically active (HepG2-ACTB-RAB5A) 0 | phenotypically active (HepG2-CANX-COX4) 0 | phenotypically active (HepG2-GM130-SQSTM1 [2]) 0 | phenotypically active (HepG2-TP53BP1-CLTA) 0 | phenotypically active (HepG2-TUBA1B-RELA) 0 | phenotypically active (WPMY1-ACTB-RAB5A [3]) 0 | phenotypically active (WPMY1-TP53BP1-CLTA) 0 | phenotypically active (WPMY1-TUBA1B-RELA) 0

O=S(=O)(NCCCCCCc1ccccc1)c1cccc2c(Cl)cccc12
active: phenotypically active (HepG2-TUBA1B-RELA) 1 | phenotypically active (WPMY1-ACTB-RAB5A [3]) 1 | phenotypically active (WPMY1-CANX-COX4) 1
inactive: phenotypically active (A549-ACTB-RAB5A) 0 | phenotypically active (A549-CANX-COX4) 0 | phenotypically active (A549-GM130-SQSTM1) 0 | phenotypically active (A549-TP53BP1-CLTA) 0 | phenotypically active (A549-TUBA1B-RELA) 0 | phenotypically active (HepG2-ACTB-RAB5A) 0 | phenotypically active (HepG2-CANX-COX4) 0 | phenotypically active (HepG2-GM130-SQSTM1 [2]) 0 | phenotypically active (HepG2-TP53BP1-CLTA) 0 | phenotypically active (WPMY1-GM130-SQSTM1 [4]) 0 | phenotypically active (WPMY1-TP53BP1-CLTA) 0 | phenotypically active (WPMY1-TUBA1B-RELA) 0
≤ 0.3 µM: lowest phenotypically active concentration (WPMY1-ACTB-RAB5A [6])

NC(=O)c1ccc(I)c([N+](=O)[O-])c1
inactive: phenotypically active (A549-ACTB-RAB5A) 0 | phenotypically active (A549-CANX-COX4) 0 | phenotypically active (A549-GM130-SQSTM1) 0 | phenotypically active (A549-TP53BP1-CLTA) 0 | phenotypically active (A549-TUBA1B-RELA) 0 | phenotypically active (HepG2-ACTB-RAB5A) 0 | phenotypically active (HepG2-CANX-COX4) 0 | phenotypically active (HepG2-TP53BP1-CLTA) 0 | phenotypically active (HepG2-TUBA1B-RELA) 0 | phenotypically active (WPMY1-ACTB-RAB5A [3]) 0 | phenotypically active (WPMY1-CANX-COX4) 0 | phenotypically active (WPMY1-GM130-SQSTM1 [4]) 0 | phenotypically active (WPMY1-TP53BP1-CLTA) 0 | phenotypically active (WPMY1-TUBA1B-RELA) 0
active: phenotypically active (HepG2-GM130-SQSTM1 [2]) 1
9 µM: lowest phenotypically active concentration (HepG2-GM130-SQSTM1 [5])

CN(C)CCOC(c1ccccc1)c1ccccc1 [diphenhydramine]
inactive: phenotypically active (A549-ACTB-RAB5A) 0 | phenotypically active (A549-CANX-COX4) 0 | phenotypically active (A549-GM130-SQSTM1) 0 | phenotypically active (A549-TP53BP1-CLTA) 0 | phenotypically active (A549-TUBA1B-RELA) 0 | phenotypically active (HepG2-ACTB-RAB5A) 0 | phenotypically active (HepG2-CANX-COX4) 0 | phenotypically active (HepG2-GM130-SQSTM1 [2]) 0 | phenotypically active (HepG2-TP53BP1-CLTA) 0 | phenotypically active (HepG2-TUBA1B-RELA) 0
9 µM: lowest phenotypically active concentration (WPMY1-ACTB-RAB5A [6]) | lowest phenotypically active concentration (WPMY1-GM130-SQSTM1 [1])
active: phenotypically active (WPMY1-ACTB-RAB5A [3]) 1 | phenotypically active (WPMY1-CANX-COX4) 1 | phenotypically active (WPMY1-GM130-SQSTM1 [4]) 1 | phenotypically active (WPMY1-TP53BP1-CLTA) 1 | phenotypically active (WPMY1-TUBA1B-RELA) 1

Cn1cnc(N)c2ncnc1-2 [3-Methyladenine]
1 µM: lowest phenotypically active concentration (WPMY1-ACTB-RAB5A [6])
inactive: phenotypically active (A549-ACTB-RAB5A) 0 | phenotypically active (A549-CANX-COX4) 0 | phenotypically active (A549-GM130-SQSTM1) 0 | phenotypically active (A549-TP53BP1-CLTA) 0 | phenotypically active (A549-TUBA1B-RELA) 0 | phenotypically active (HepG2-ACTB-RAB5A) 0 | phenotypically active (HepG2-CANX-COX4) 0 | phenotypically active (HepG2-GM130-SQSTM1 [2]) 0 | phenotypically active (HepG2-TP53BP1-CLTA) 0 | phenotypically active (HepG2-TUBA1B-RELA) 0 | phenotypically active (WPMY1-CANX-COX4) 0 | phenotypically active (WPMY1-GM130-SQSTM1 [4]) 0 | phenotypically active (WPMY1-TP53BP1-CLTA) 0 | phenotypically active (WPMY1-TUBA1B-RELA) 0
active: phenotypically active (WPMY1-ACTB-RAB5A [3]) 1

NS(=O)(=O)C#Cc1ccccc1 [pifithrin-mu]
9 µM: lowest phenotypically active concentration (WPMY1-GM130-SQSTM1 [1])
3 µM: lowest phenotypically active concentration (HepG2-GM130-SQSTM1 [5])
inactive: phenotypically active (A549-ACTB-RAB5A) 0 | phenotypically active (A549-CANX-COX4) 0 | phenotypically active (A549-GM130-SQSTM1) 0 | phenotypically active (A549-TP53BP1-CLTA) 0 | phenotypically active (A549-TUBA1B-RELA) 0 | phenotypically active (HepG2-ACTB-RAB5A) 0 | phenotypically active (HepG2-CANX-COX4) 0 | phenotypically active (HepG2-TP53BP1-CLTA) 0 | phenotypically active (HepG2-TUBA1B-RELA) 0 | phenotypically active (WPMY1-ACTB-RAB5A [3]) 0 | phenotypically active (WPMY1-CANX-COX4) 0 | phenotypically active (WPMY1-TP53BP1-CLTA) 0
active: phenotypically active (HepG2-GM130-SQSTM1 [2]) 1 | phenotypically active (WPMY1-GM130-SQSTM1 [4]) 1 | phenotypically active (WPMY1-TUBA1B-RELA) 1

Cc1nc[nH]c1C1CCN(c2nc3cccc4c3n2CCC4=O)CC1
inactive: phenotypically active (A549-ACTB-RAB5A) 0 | phenotypically active (A549-CANX-COX4) 0 | phenotypically active (A549-GM130-SQSTM1) 0 | phenotypically active (A549-TP53BP1-CLTA) 0 | phenotypically active (A549-TUBA1B-RELA) 0 | phenotypically active (HepG2-ACTB-RAB5A) 0 | phenotypically active (HepG2-CANX-COX4) 0 | phenotypically active (HepG2-GM130-SQSTM1 [2]) 0 | phenotypically active (HepG2-TUBA1B-RELA) 0 | phenotypically active (WPMY1-ACTB-RAB5A [3]) 0 | phenotypically active (WPMY1-CANX-COX4) 0 | phenotypically active (WPMY1-GM130-SQSTM1 [4]) 0 | phenotypically active (WPMY1-TP53BP1-CLTA) 0 | phenotypically active (WPMY1-TUBA1B-RELA) 0
active: phenotypically active (HepG2-TP53BP1-CLTA) 1
